# Where a name gives a salt, the structure may show the parent alone.
# System: Saccharomyces cerevisiae BY4741 SeMeCo community
# Assay: z-score of subpopulation abundance vs DMSO median, subpopulation auxotrophic for HLM; higher = larger share of this subpopulation than in DMSO controls
# Settings: 10 µM; 24 h; SM minimal medium; subpopulation (auxotrophy): HLM
# Experimental: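 Fluorescent four-plasmid SeMeCo (self-establishing metabolically cooperating S. cerevisiae BY4741 community; plasmids pH-mRuby2, pL-mWasabi, pU-eCFP, pM-TagRFP657) was grown 24 h in minimal SM medium with each Selleck FDA-approved drug at 10 µM in 384-well plates. Cells were fixed and imaged by high-content confocal microscopy. For each auxotrophic subpopulation (and the prototroph), a z-score gives the deviation from the DMSO vehicle-control population median.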
row,Structure (SMILES),z-score of subpopulation abundance
1,CN1[C@@H]2C[C@@H](OC(=O)[C@H](CO)c3ccccc3)C[C@H]1[C@@H]1O[C@@H]12 [Scopolamine HBr],-0.52
2,CC(=O)OCC1=C(C(=O)O)N2C(=O)C(N)C2SC1 (centres undefined) [7-Aminocephalosporanic acid],-0.1
3,Nc1nc(N)nc(NC2CC2)n1 [Cyromazine],0.4
4,COc1ccc(C(CN(C)C)C2(O)CCCCC2)cc1 (centres undefined) [Venlafaxine],-0.65
5,Oc1cc(Cl)ccc1Oc1ccc(Cl)cc1Cl [Triclosan],1.15
6,C=CCN1C[C@H](C(=O)N(CCCN(C)C)C(=O)NCC)C[C@@H]2c3cccc4[nH]cc(c34)C[C@H]21 [Cabergoline],-0.2
7,O=C(O[C@H]1C[C@H]2CC[C@@H](C1)[N+]21CCCC1)C(O)(c1ccccc1)c1ccccc1 [Trospium chloride],0.01
8,CCN(C)C(=O)Oc1cccc([C@H](C)N(C)C)c1 [Rivastigmine Tartrate],0.01
9,COc1ccc2c3c([nH]c2c1)C(C)=NCC3 [Harmaline],2.63
10,CCCN1C[C@H](CSC)C[C@@H]2c3cccc4[nH]cc(c34)C[C@H]21 [Pergolide Mesylate],-0.43
11,CC(NC(C)(C)C)C(=O)c1cccc(Cl)c1 (centres undefined) [Amfebutamone (Bupropion) HCl],0.09
12,CN1[C@@H]2C[C@@H](OC(=O)[C@H](CO)c3ccccc3)C[C@H]1[C@@H]1O[C@@H]12 [Scopolamine HBr trihydrate],-0.8
13,CN(C)[C@@H]1C(=O)C(C(N)=O)=C(O)[C@@]2(O)C(=O)C3=C(O)c4c(O)cccc4[C@@](C)(O)[C@H]3[C@H](O)[C@@H]12 [Oxytetracycline Dihydrate],-0.22
14,O=c1[nH]c2ccccc2n1CCCN1CCC(n2c(=O)[nH]c3cc(Cl)ccc32)CC1 [Domperidone],1.97
15,N[C@@H]1C[C@H]1c1ccccc1 [Tranylcypromine (2-PCPA) HCl],0.39
16,C=CC[C@]1(O)CC[C@H]2[C@@H]3CCC4=CC(=O)CCC4=C3C=C[C@@]21C [Altrenogest],-0.47
17,CCOC(=O)Nc1ccc(NCc2ccc(F)cc2)cc1N [Retigabine 2HCl],-0.02

row,Structure (SMILES),z-score of subpopulation abundance
1,CC(C)=CCOc1c2occc2cc2ccc(=O)oc12 [Imperatorin],1.2
2,CN(C)C(=O)Oc1cccc([N+](C)(C)C)c1 [Neostigmine Bromide],-0.52
3,O=c1cccc2n1C[C@@H]1CNC[C@H]2C1 [Cytisine],-0.15
4,CN(C)[C@@H]1C(=O)C(C(N)=O)=C(O)[C@@]2(O)C(=O)C3=C(O)c4c(O)cccc4[C@@](C)(O)[C@H]3C[C@@H]12 [Tetracycline HCl],-0.42
5,CCN1CC2(OC(=O)c3ccccc3NC(C)=O)CCC(OC)C34C1C(CC23)C1(O)CC(OC)C2CC4C1(O)C2OC (centres undefined) [Lappaconitine],-0.42
6,CC1(C)SC2C(N)C(=O)N2C1C(=O)O (centres undefined) [6-Aminopenicillanic acid],-0.43
7,CC(C)N(CCC(C(N)=O)(c1ccccc1)c1ccccn1)C(C)C (centres undefined) [Disopyramide],0.67
8,C[C@@H]1O[C@@H](O[C@H]2C[C@@H](O)[C@]3(CO)[C@H]4[C@H](O)C[C@]5(C)[C@@H](C6=CC(=O)OC6)CC[C@]5(O)[C@@H]4CC[C@]3(O)C2)[C@H](O)[C@H](O)[C@H]1O [Ouabain],-0.79
9,COc1cc2c(cc1OC)C1CC(=O)C(CC(C)C)CN1CC2 (centres undefined) [Tetrabenazine (Xenazine)],3.78
10,CC[C@@]1(O)C(=O)OCc2c1cc1n(c2=O)Cc2cc3ccccc3nc2-1 [Camptothecin],-0.76
11,CN(C)[C@@H]1C(=O)C(C(N)=O)=C(O)[C@@]2(O)C(=O)C3=C(O)c4c(O)ccc(Cl)c4[C@@](C)(O)[C@H]3C[C@@H]12 [Chlortetracycline HCl],-0.55
12,COC(=O)C1=CCCN(C)C1 [Arecoline HBr],0.28
13,C[CH2][Hg][S]c1ccccc1C(=O)[O-].[Na+] [Thimerosal],131
14,CC[N+](C)(CC)CCOC(=O)C(O)(c1ccccc1)c1ccccc1 [Methylbenactyzine Bromide],-1.19
15,C=CN1CCCC1=O.II [Povidone iodine],0.98
16,Nc1ccncc1 [4-Aminopyridine],-0.2
17,COc1ccc(C(CN(C)C)C2(O)CCCCC2)cc1 (centres undefined) [Venlafaxine HCl],-0.22

# — the supplement of paper PMC8975748
